NPC1 prom act = activators of NPC1 promoter. Huh7 NPC1 promoter luciferase reporter, 24 h. Potency, µM (series often up to 9.22 µM), for the others: at the highest dose activation, most hits filed as activators. hit rate 2.4% among 320,000. AID 485313; also: % of control where 0% means no effect; nearly all actives have a fitted effect of over 60% in size
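Cells: Huh7 expressing luciferase under the NPC1 promoter, 1500/well. Seeded 2 h, compound added, incubated 24 h at 37 °C. Luciferase reagent, 10 min ambient, then luminescence.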
p53 reactivation = mutant p53 re-activation in reporter cells; H1299 p53-A138V BP100-luciferase reporter, luminescence, 24 h; Potency, µM (titrated, usually from 92.2 µM), without a hit: top-dose activity change, positive = activation, hits mostly activators; hit rate 0.063% among 320,000; AID 504706; also: % of control where 0% means no effect; nearly all actives have a fitted effect of over 45% in size
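p53-null H1299 cells stably carrying temperature-sensitive p53-A138V and a BP100-luciferase reporter were pinned with compounds (4-point, 1:5 series) and held 24 hrs at 37 deg C. Luminescence was read 10 min after detection reagent.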
FLuc modulator = firefly luciferase modulation, counter-screen for miR-21 project; P08659; purified FLuc, Km substrates, luminescence inhibition; Potency, µM (highest dose often 57.5 µM), without a hit: at the highest dose activity change, negative = inhibition, most hits filed as inhibitors; hit rate 6.9% among 360,000; AID 588342;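 also: plate controls were vehicle for no effect and reference inhibitor for full effect; nearly all actives have a fitted effect of over 55% in size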
Target sequence (P08659 whole entry, looked up): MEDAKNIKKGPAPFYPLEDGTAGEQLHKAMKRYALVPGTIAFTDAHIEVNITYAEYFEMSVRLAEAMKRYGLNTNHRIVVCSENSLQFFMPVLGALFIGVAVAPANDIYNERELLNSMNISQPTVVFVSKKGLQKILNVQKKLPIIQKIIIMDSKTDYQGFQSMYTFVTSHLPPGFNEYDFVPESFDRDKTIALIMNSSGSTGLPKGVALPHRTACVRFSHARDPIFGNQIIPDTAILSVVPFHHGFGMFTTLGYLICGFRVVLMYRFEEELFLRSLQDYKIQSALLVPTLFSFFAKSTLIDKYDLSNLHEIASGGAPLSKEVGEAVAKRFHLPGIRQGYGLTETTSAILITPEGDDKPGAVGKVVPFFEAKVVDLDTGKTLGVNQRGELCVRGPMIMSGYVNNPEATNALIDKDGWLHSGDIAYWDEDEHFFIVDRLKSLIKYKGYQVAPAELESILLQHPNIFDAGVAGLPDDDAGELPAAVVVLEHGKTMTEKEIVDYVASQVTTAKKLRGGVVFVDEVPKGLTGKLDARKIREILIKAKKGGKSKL
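Purified P. pyralis luciferase (10nM final) with 10uM D-luciferin and 10uM ATP (Km levels) in 50mM Tris acetate pH 7.5, 10mM Mg acetate, 0.01% Tween-20, 0.05% BSA; qHTS 6-point titration, ~60 µM downward; luminescence read.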
ELG1 genotox = genotoxicity induction in ELG1-luciferase HEK293T cells. hit rate 1.3% among 330,000. AID 504466. Potency, µM (top dose mostly 46 µM), without a hit: top-dose activity change, positive = activation, hits mostly activators. HEK293T ELG1-luciferase reporter, luminescence, 16 h; also: % of control where 0% means no effect; nearly all actives have a fitted effect of over 60% in size
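Cells (2,000/well) expressing the ELG1-luciferase fusion are dosed by pin tool and kept 16 hr at 37 °C, 5% CO2. Signal comes from ONE-Glo luciferase reagent after 30 min at room temperature.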
SMN2 splice up = increases expression of the SMN2 splice variant; HEK293 SMN2-luciferase splicing reporter, luminescence, 30-36 h; Potency, µM (doses to about 46.1 µM), for inactives: top-dose activity change, positive = activation, most hits filed as activators; hit rate 2.8% among 210,000; AID 1458; also: % of control where 0% means no effect; nearly all actives have a fitted effect of over 55% in size
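qHTS luciferase splicing reporter: luminescence rises when SMN2 exon 7 is included in transfected HEK293 cells. Compound exposure lasted 30-36 h at 37C, with 4.5 mM final sodium butyrate as control, followed by a ONE-Glo read.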
Rab9 promoter act = activates the Rab9 promoter; Huh7 Rab9 promoter-luciferase reporter, luminescence, 24 h; Potency, µM (top dose mostly 9.22 µM), for the others: at the top dose activation, negative = inhibition, hits mostly activators; hit rate 2.8% among 320,000; also: % of control where 0% means no effect; nearly all actives have a fitted effect of over 60% in size
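Quantitative HTS format; Huh7 Rab9-luciferase reporter cells (1500/well) receive compound 2 h post-plating, incubate 24 h at 37 °C, then get luciferase reagent for 10 min before luminescence reading.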
An asterisk follows results filed as active; ? = inconclusive; · = no result given; [ ] = another dose, or the depositor's remark. The list is not random: actives were taken first. Their share in the collection is about 7.3%. Calls follow the shape of the dose curve; as a rule, active = well fitted curve in the direction sought with a large enough effect; inconclusive = small, poorly fitted or top-dose-only effect, or another doubt; inactive = no such curve, though single readings can be large; an effect the other way counts as inactive or inconclusive. Potency is read from the fitted curve at half-maximal effect.

SMILES	NPC1 prom act	p53 reactivation	FLuc modulator	ELG1 genotox	SMN2 splice up	Rab9 promoter act
Cc1c(C(=O)Nc2ccccc2F)cnn1-c1ccccc1	2.51µM*	16.9%	5.36µM*	8.2µM*	·	1.41µM*
Cc1cc(Cl)ccc1NC(=O)c1ccc2c(c1)OCO2	2.24µM*	?	12µM*	?	·	3.55µM*
O=C1NN(c2cccc(Br)c2)C(=O)/C1=C\c1ccccc1	2.4%	0.7%	?	-0.2%	·	-0.3%[1.84 µM]
O=C(Nc1ccc(Cl)c(Cl)c1)Nc1ccccn1	3.16µM*	?	?	?	·	4.47µM*
Oc1ccccc1/C=N/Nc1cccc2cccnc12	?	20.2%	1.51µM*	?	?	13.1%
O=C(CN1CCOCC1)Nc1ccc(-c2nc3ccccc3[nH]2)cc1	?	15.8%	13.5µM*	?	24.8%	?
COc1ccc(/C=C(\C#N)C(=O)NCc2cccs2)cc1OC	-3.2%	1.4%	-13.4%	-0.5%	2.5%	-0.2%
N/C(=N\OC(=O)c1ccncc1)c1cccc([N+](=O)[O-])c1	18.5%	-8.6%	?	17.3%	·	19.6%
C=CCn1c(COc2ccccc2)nnc1SCC(=O)N/N=C/c1ccc(C)cc1	-7.3%	-3.4%	12µM*	2.7%	17.6%	-0.4%
O=C(Cn1c(=O)oc2cc(S(=O)(=O)NC3CCCC3)ccc21)Nc1ccc(F)c(F)c1	·	·	0.8%	·	16.2%	·
Cn1c(O)c(N=Nc2ccccc2)c2ccccc21	-1.2%	8.0%	26.9µM*	3.2%	·	-2.4%
Oc1ccc(C2=NNC(=NCc3ccc4c(c3)OCO4)SC2)c(O)c1	-24.3%	?	?	?	28.2%	-19.5%
Cc1cccc(OCC(=O)Nc2ccc(C(=O)Nc3ccccc3C(=O)O)cc2)c1C	0.3%	4.8%	4.1%	-2.0%	·	-2.2%
Cc1ccccc1CNC(=O)Nc1ccc(Cl)cc1	?	·	-18.0%	?	·	?
Cc1ccc2nc(Cc3ccc(N)cc3)oc2c1	3.55µM*	19.7%	13.5µM*	11.6µM*	?	3.16µM*
Cc1cc(C(=O)N/N=C2\CC(=O)c3ccccc32)c(C)n1-c1ccc(F)cc1	-24.0%	18.5%	8.49µM*	10.8%	·	?
COc1ccc(/C=C/C(=O)Nc2cccc(S(=O)(=O)NC3=NCCCCC3)c2)cc1	?	4.2%	0.675µM*	8.8%	·	26.9%
COc1ccc(/C(N)=N/OC(=O)c2cccs2)cc1	1.41µM*	?	1.9µM*	8.2µM*	·	1.26µM*
O=C(/C=C/c1cccs1)NNC(=O)c1cccc([N+](=O)[O-])c1	·	11.7%	·	0.0%	·	·
COc1cccc(/C=C(\C#N)c2nc3ccccc3[nH]2)c1OCC(=O)O	-1.2%	3.8%	-26.1%	5.0%	·	-0.9%
COc1ccc(-c2cc(C(=O)N/N=C/c3cccnc3)c3cc(C)cc(C)c3n2)cc1	-7.1%	1.6%	7.57µM*	-4.8%	·	-1.9%
Cc1nnc(N/N=C/c2cccc(C(F)(F)F)c2)n1N	-1.9%	28.6%	-1.1%	-3.9%	·	-0.8%
CC(/C=N/NC(=O)c1cccc(F)c1)=C\c1ccccc1	0.501µM*	5.2%	2.39µM*	?	·	0.398µM*
O=C(O)C[C@H]1OCC=C2C[N@@+]3([O-])CC[C@]45c6ccccc6N[C@@H]4[C@@H]1[C@H]2C[C@H]53	·	·	·	·	8.1%[9.22 µM]	·
Oc1ccc(-c2nc3ccccc3s2)c(O)c1	2.82µM*	?	6.01µM*	?	·	3.98µM*
SMILES	NPC1 prom act	p53 reactivation	FLuc modulator	ELG1 genotox	SMN2 splice up	Rab9 promoter act
CCN(CC)CCn1c(-c2ccccc2)nc2c(NCCOC)nc(C)nc21	·	·	·	·	-14.7%	·
CCOC(=O)c1ccc(NC2c3ccccc3C(=O)N2c2ccccn2)cc1 (stereo unspecified)	-4.2%	0.8%	2.9%	9.0%	-2.8%	-3.0%
O=C(N/N=C/c1cccnc1)c1cc2c(ccc3ccccc32)o1	-4.9%	-5.3%	?	3.4%	-13.4%	1.8%
O=C(Nc1ccc2c(c1)OCCO2)c1ccc(Cl)c(Cl)c1	1.58µM*	15.7%	4.78µM*	2.59µM*	·	1.41µM*
Cc1cccc(CSc2cn(CC(=O)N3CCCC3)c3ccccc23)c1	·	·	15.1µM*	·	·	·
O=C(/C=C/NNC(=O)c1ccccc1O)c1ccccc1	18.1%	·	19µM*	4.2%	·	13.8%
Cc1onc(-c2ccccc2)c1C(=O)Nc1sc2c(c1C#N)CCC(C)C2 (stereo unspecified)	-0.1%	4.7%	?	-6.2%	-14.0%	-3.3%
N#CC1CC(c2ccccc2)Nc2cc(Cl)ccc2N1 (stereo unspecified)	14.6%	?	10.7µM*	14.9%	·	25.8%
COc1ccc(-c2cc(C(=O)NCc3cccnc3)no2)cc1	?	17.5%	12µM*	12.7%	7.3%	?
O=C(N/N=C/c1cc(Br)c(O)c(Br)c1)c1cc2c(ccc3ccccc32)o1	1.2%	10.0%	3.01µM*	-0.5%	·	0.2%
Cc1cc(NO)nc(-c2ccc(Br)cc2)n1	?	?	23.9µM*	?	15.8µM*	4.47µM*
CSC(C1CCCC1)n1nnc2ccccc21 (stereo unspecified)	-1.4%	-1.9%	6.6%	-1.9%	·	-2.1%
COc1ccc(N=C/C=C2\C=C(c3ccccc3)OC(C)(C)O2)cc1	-0.7%	12.8%	?	-7.2%	?	2.6%
CCN(C(=O)c1cn(CC(C)C)c(=O)c2cc(OC)c(OC)cc12)c1cc(OC)ccc1OC	·	·	-2.8%	·	2.0%	·
CCCCN(C)CCNC(=O)c1cc(=O)[nH]c2ccc(S(=O)(=O)N3CCCCCC3)cc12	·	·	-0.7%	·	·	·
CC(C)(C)c1ccc(/C=C/C(=O)Nc2ccc3c(c2)OCCO3)cc1	-27.8%[46.1 µM]	·	·	·	-86.3%	-33.0%[46.1 µM]
Cc1ccc(-n2ncc3c(NC4CCCCC4)ncnc32)cc1Cl	·	·	1.07µM*	·	·	·
COc1cc(/C=C/c2nc(-c3ccccc3O)n[nH]2)cc(OC)c1OC	13.1%	?	?	-0.6%	?	3.0%
Cn1cnc2c(=O)oc3ccc(S(=O)(=O)N4CCN(c5ccccc5F)CC4)cc3c21	·	·	-0.8%	·	·	·
Clc1ccc(-c2csc(NNC3=NCCCCC3)n2)cc1	0.2%	8.6%	?	-1.6%	-12.5%	0.2%
Cc1cccc(Cc2nnc(CCC(=O)N(CC3CC3)CC3CCCO3)o2)c1 (stereo unspecified)	?	7.7%	21.3µM*	?	·	?
N#Cc1c(NC(=O)CSc2ncn[nH]2)sc2c1CCCCC2	-18.3%	-42.9%	7.57µM*	-13.8%	-74.0%	-24.6%
Cc1[nH]c2ccccc2c1C(=O)COc1ccccc1	16.3%	1.6%	?	14.0%	·	24.3%

Bioassay records from PubChem BioAssay.
